Reference: PubChem BioAssay (NCI)
This is part of a sample that, as a whole, favours compounds with a hit. Of some 79,000 tested, about 15% had one in any assay. No stated cut-off is given here; in the data, active means growth inhibition above about 70%; inactive means the rest.

Assays:
[1] = NCI Yeast Anticancer Drug Screen. Data for the rad50 strain (AID 155);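 further: 0% = growth of vehicle-only cultures of the same strain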; conditions: S. cerevisiae rad50 strain growth inhibition, stronger effect = higher value; at 50.0 µM unless noted
In short: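 Inhibition values express reduced yeast growth in compound-treated cultures relative to vehicle-treated controls.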

[2] = NCI Yeast Anticancer Drug Screen. Data for the mec2-1 strain (AID 157); conditions: S. cerevisiae mec2-1 strain, stronger effect = higher value; at 50.0 µM unless noted
In short: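 Strain: mec2-1 (DNA repair/cell cycle alteration). Compound exposure, then growth measured; inhibition expressed relative to vehicle.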

[3] = NCI Yeast Anticancer Drug Screen. Data for the sgs1 mgt1 strain (AID 161);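 further: 0% = growth of cultures given vehicle only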; conditions: S. cerevisiae sgs1 mgt1 strain, stronger effect = higher value; at 50.0 µM unless noted
In short: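 Read-out: growth inhibition vs vehicle controls. Cells: mutant yeast strain deficient in DNA damage repair.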

[4] = NCI Yeast Anticancer Drug Screen. Data for the cln2 rad14 strain (AID 165);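 further: 0% = growth equal to vehicle treated cultures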; conditions: S. cerevisiae cln2 rad14 strain, stronger effect = higher value; at 50.0 µM unless noted
In short: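 Compounds are applied to the cln2 rad14 yeast strain, and growth is then compared with that of vehicle-treated cultures to give inhibition.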

[5] = NCI Yeast Anticancer Drug Screen. Data for the bub3 strain (AID 167); conditions: S. cerevisiae bub3 mutant strain, stronger effect = higher value; at 50.0 µM unless noted
In short: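 Steps: expose the mutant yeast strain to compound; grow alongside vehicle-treated cultures; measure growth; express inhibition against the vehicle cultures.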

[6] = NCI Yeast Anticancer Drug Screen. Data for the mlh1 rad18 strain (AID 175); conditions: S. cerevisiae mlh1 rad18 strain growth inhibition, stronger effect = higher value; at 50.0 µM unless noted
In short: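 Read-out is yeast growth inhibition, calculated against vehicle-only controls. The compound was applied to a strain engineered with DNA damage repair alterations.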

Measured: growth inhibition

CCN1CCC(S(=O)(=O)CCS(=O)(=O)C2CCN(CC)C2)C1 (stereo not given)
inactive: [1] -6.3% | [2] 0.55% | [3] 11.7% | [4] 3.6% | [5] 17.3% | [6] 2.05%

CC1=Nc2cc(Cl)c(Cl)cc2N(C)/C1=C/C1=C(Cl)C(=O)c2cc3c(Cl)ccc(Cl)c3cc2C1=O
inactive: [1] -0.05% | [2] 8.75% | [3] 13.1% | [4] 25.1% | [5] -1.4% | [6] 20.8%

O=C(NCCCl)c1ccc(Cl)c(Cl)c1
inactive: [1] 2.8% | [2] 0.25% | [3] 4.95% | [4] -20.9% | [5] 12.8% | [6] 3.7%

C=C1CC(C)(COc2ccc3ccc(=O)oc3c2)OC1=O (stereo not given)
inactive: [1] 24.4% | [2] 15.4% | [3] 49% | [4] 37.5% | [5] 17.6% | [6] 41%

CC(=O)OCC1OC(n2c(=O)[nH]c(=O)c3n[nH]nc32)C(OC(C)=O)C(OC(C)=O)C1OC(C)=O (stereo not given)
inactive: [1] -4.2% | [2] 7.15% | [3] 3.4% | [4] 24.9% | [5] -1.05% | [6] -4.35%

CCS(=O)(=O)c1ccc(NC(=O)OC2CCC3(C)C(=CCC4C3CCC3(C)C(C(C)CCCC(C)C)CCC43)C2)cc1 (stereo not given)
inactive: [1] 21.5% | [2] 6.15% | [3] 10.2% | [4] 20.4% | [5] -3.25% | [6] 3.65%

N#Cc1nc(C2CC2)oc1N
inactive: [1] -18.7% | [2] -2.65% | [3] -22.9% | [4] 0.35% | [5] -25.2% | [6] 1.65%

COc1ccc(CCl)cc1OCc1ccccc1
inactive: [1] -33.7% | [2] -17.8% | [3] -16.7% | [4] -24.4% | [5] -14.7% | [6] -21.2%

CC1(C)C2=CC3(C)N(CN2c2ccccc21)c1ccccc1C3(C)C (stereo not given)
inactive: [1] 17.1% | [2] 24.4% | [3] 18.8% | [4] 7% | [5] 12.9% | [6] 15.9%

Cc1cc(C)c(-c2c(C)cc(C)c(C(=O)c3ccc([N+](=O)[O-])cc3)c2C)c(C)c1C(=O)c1ccc([N+](=O)[O-])cc1
inactive: [1] 25.7% | [2] 2.85% | [3] 11.8% | [4] 9.25% | [5] 3.2% | [6] 8.85%

S=c1sc2c(s1)SCCCCSCCCCSc1sc(=S)sc1SCCCCSCCCCS2
inactive: [1] 13.3% | [2] 8.6% | [3] 1.1% | [4] 16.1% | [5] 6.75% | [6] -29.4%

COC(=O)C(=O)C(C(=O)C(=O)Nc1cccc(C(C)=O)c1)c1nc2ccccc2[nH]c1=O (stereo not given)
inactive: [1] 2.7% | [2] -9.45% | [3] 2.15% | [4] 14.2% | [5] -18.9% | [6] 3.5%

COC(=O)c1ccc(SCCC(=O)CN2C(=O)c3ccccc3C2=O)cc1
inactive: [1] 18.9% | [2] 8.5% | [3] 17.1% | [4] 23.1% | [5] 4.1% | [6] 27.8%

CC(=O)Nc1ccc(S(=O)(=O)NC(C)=O)cc1
inactive: [1] -5.8% | [2] -8.75% | [3] -2.7% | [4] -20.4% | [5] 6.7% | [6] 12.6%

Cc1ccc(N2CCC(O)C2)cc1 (stereo not given)
inactive: [1] -19.4% | [2] -8.5% | [3] -7.05% | [4] 4.95% | [5] -8.4% | [6] -25.9%

CCCCN(CCCC)CC(C(=O)Nc1ccc([N+](=O)[O-])cc1[N+](=O)[O-])/C(C)=N\NC(=O)c1ccncc1 (stereo not given)
inactive: [1] 22.7% | [2] -3.65% | [3] 11.8% | [4] -65.1% | [5] 2.55% | [6] 18.1%

O=C(NCCCl)Nc1c(Cl)cccc1Cl
inactive: [1] -4.6% | [2] 14.3% | [3] 6% | [4] -18.6% | [5] 1.8% | [6] -4.2%

O=C(O)c1nc2cn1/C=C\C=NCC1=CN3C=CC=NC3(C(=O)O)N1C2 (stereo not given)
inactive: [1] -14.6% | [2] -2.95% | [3] -12.4% | [4] -43.2% | [5] 1.05% | [6] -18.9%

CC1OC(Cl)CC(NC(=O)C(F)(F)F)C1OC(=O)C(F)(F)F (stereo not given)
inactive: [1] -0.55% | [2] -1.7% | [3] -5.55% | [4] -17.8% | [5] 14.2% | [6] 13.9%

C/C=C\c1noc2c1C(=O)OC(C)C2 (stereo not given)
inactive: [1] 49.4% | [2] 23.4% | [3] 40.4% | [4] 14.2% | [5] 22.4% | [6] 17.6%

CC(=O)C(C(C)=O)=C1CCCC(O)O1 (stereo not given)
inactive: [1] 20.4% | [2] -0.7% | [3] 4.55% | [4] 5.7% | [5] 2.65% | [6] 13.1%

CCCCCCCCC(=O)NCCOC
inactive: [1] 10.9% | [2] 2.8% | [3] 5.8% | [4] -20.8% | [5] -2.95% | [6] 10.6%

Cc1ccc2nc(C=Nc3ccccc3Cl)cc(C)c2c1
inactive: [1] -7.4% | [2] -5.85% | [3] -9.3% | [4] 17.8% | [5] -4.45% | [6] 3.2%

C=C1C(=O)O[C@@H]2O[C@@]3(C)CC[C@H]4[C@H](C)CC[C@@H]1[C@@]24O3
inactive: [1] 26.6% | [2] 26.9% | [3] 52.1% | [4] 22% | [5] 12.2% | [6] 40.5%

O=C(Nc1ccccc1)C12CCC(CC1Br)C2 (stereo not given)
inactive: [1] 4.95% | [2] -9.25% | [3] -9.7% | [4] 7.6% | [5] 1.75% | [6] 14.2%

O=C1OC(/C=C/c2ccccc2)=NC/1=C\c1ccc2c(c1)OCO2
inactive: [1] -4.95% | [2] 18.9% | [3] -16.4% | [4] -21.1% | [5] -1.85% | [6] -19.8%

O=S(=O)(O)c1cc(O)c(S(=O)(=O)O)cc1O
inactive: [1] -12.2% | [2] 13.9% | [3] 1.7% | [4] -3.6% | [5] 1.4% | [6] -8.6%

Cc1ccc2ccc3ccccc3c2c1
inactive: [1] 46% | [2] 1.45% | [3] 9.2% | [4] 20.4% | [5] 17.9% | [6] 26.2%

CCOc1ccccc1Nc1ccc(N)cc1S(=O)(=O)O
inactive: [1] 9.45% | [2] 0.85% | [3] -31.5% | [4] -6.2% | [5] 1.35% | [6] -8.05%

CCOC(=O)c1[nH]c(=S)n(C)c1C(=O)OCC
inactive: [1] -12.9% | [2] 6.75% | [3] 29.1% | [4] -33% | [5] 8.1% | [6] 0.55%

Cc1ccc(S(=O)(=O)CBr)cc1
inactive: [1] 5.35% | [2] 14% | [3] 6.9% | [4] 3.3% | [5] 4.6% | [6] 5.2%

CCN(CC)CCCCCCNc1cc(OC)c(OC)c2c(C)ccnc12
inactive: [1] 23.6% | [2] 18.1% | [3] 5.6% | [4] -14.4% | [5] -1.8% | [6] 28.2%

CC1CCC(OC(=O)CCC2CCCCC2)CC1 (stereo not given)
inactive: [1] -1.6% | [2] -12.1% | [3] 4.35% | [4] -34.2% | [5] -12.4% | [6] -18.3%

NC(=O)Cc1ccc2c3c(cccc13)CC2
inactive: [1] 15.4% | [2] 5.45% | [3] 2.45% | [4] -34.2% | [5] 11.8% | [6] 9.05%

COCCOC(=O)c1ccc(C)cc1
inactive: [1] 9.8% | [2] 17.8% | [3] 10.6% | [4] 14.8% | [5] 12.1% | [6] 8.1%

CCN(CC)CCCC(C)NCC1C(O)CCC2CN3CCc4c([nH]c5ccccc45)C3CC21 (stereo not given)
inactive: [1] 23.8% | [2] 9.45% | [3] 25.2% | [4] 23.6% | [5] 18.6% | [6] 25.1%

Oc1ccc(-c2nc(-c3cccnc3)c(-c3ccc(F)cc3)[nH]2)cc1
inactive: [1] 5.2% | [2] -13.7% | [3] 12.8% | [4] 8.55% | [5] 12.5% | [6] 57.8%

CCOC(=O)C1=C(C)O/C(=C/c2cccc(Cl)c2)C1=O
inactive: [1] 42% | [2] 35.2% | [3] 31.1% | [4] 45.9% | [5] 47% | [6] 56.1%

Cc1ccc(C(=O)CC(Sc2ccccc2N)c2c(Cl)cccc2Cl)c(C)c1 (stereo not given)
inactive: [1] -7.4% | [2] -26.4% | [3] 3.8% | [4] -4.5% | [5] -11.1% | [6] -16.5%

Nc1nnc2nc(CC(=O)c3cccc([N+](=O)[O-])c3)/c(=C/C(=O)c3cccc([N+](=O)[O-])c3)n12
inactive: [1] 33.5% | [2] 18.7% | [3] 12.2% | [4] 7.45% | [5] -4.8% | [6] 22.8%
